Experimental data from PubChem BioAssay AID848 (Columbia University Molecular Screening Center, 2007).
Among all 93,000 compounds or so, about 160 (0.17%) were called active.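 Rule for the calls: active = cell count reduction exceeding the screen mean by over 5 SD, scaled to untreated wells per plate (cut at about 78% in these data); inactive = the rest.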 The list comes from a sample in which actives are over-represented; it also holds similar structures and randomly drawn compounds.

Experiment: cytotoxicity in TNFa-stimulated HUVEC, primary screen, cytotoxicity control for VCAM1 expression modulator project, imaging, Hoechst nuclei count (AID 848);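 note: cells counted after 24 h of TNF alpha exposure following the 1 h pretreatment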
Details: HUVEC TNFalpha-stimulated, at 2 µM, stronger effect = higher value

Compound | cell count reduction
CN1/C(=c2/s/c(=C3/C(=O)N(c4ccccc4)NC3=Nc3ccccc3)n(C)c2=O)C(C)(C)c2ccccc21 | 3.8% (inactive)
CCOc1cccc(SCc2noc(C(=O)NC(C)C)c2C(=O)O)c1 | -41.1% (inactive)
COC(=O)c1ccc(C2C(Oc3ccccc3C)C(=O)N2CCc2ccc(OC)c(OC)c2)cc1 (configuration not stated) | -15.9% (inactive)
Cc1cc([N+](=O)[O-])c(N2CCC[C@@H]2C(=O)O)c([N+](=O)[O-])c1 | -11.9% (inactive)
Cc1ccc(NC(=S)NCCN2CCOCC2)cc1 | -14.3% (inactive)
COCCn1c(SCc2nc3cc(OC)c(OC)cc3c(=O)[nH]2)nnc1-c1ccncc1 | -3.6% (inactive)
CC(C)C(=O)Nc1cccc(NC(=S)NC(=O)C(c2ccccc2)c2ccccc2)c1 | -31.2% (inactive)
O=C(Nc1ccccc1)c1ccc2nsnc2c1 | 5.4% (inactive)
O=C(NCc1cccnc1)c1cccnc1Sc1ccc(Cl)cc1 | -20.6% (inactive)
Cc1ccc(Oc2ccc3c(c2)C(=O)N(c2cccc4cccnc24)C3=O)cc1 | 16.6% (inactive)
CSc1ccc(C#N)cc1NC(=O)c1ccc(Cl)cc1 | -0.4% (inactive)
O=C(NNS(=O)(=O)c1ccc(Cl)cc1)C1CCN(Cc2ccccc2)CC1 | -18.3% (inactive)
O=C(N/N=C\c1ccc(-c2ccc(Cl)c(Cl)c2)o1)C(=O)N1CCCC1 | -10.6% (inactive)
c1ccc(C2CCC(N3CCC(N4CCCCC4)CC3)CC2)cc1 (configuration not stated) | -1.7% (inactive)
C/C(=N\NS(=O)(=O)c1cccc([N+](=O)[O-])c1)c1cc2ccccc2o1 | -56% (inactive)
O=C(CSc1nnc(-c2c[nH]c3ccccc23)o1)c1ccccc1 | -13.6% (inactive)
O=C(c1cccc(F)c1)N1CCN(c2ccc([N+](=O)[O-])c(N3CCCCC3)c2)CC1 | -7.8% (inactive)
FC(F)(F)c1cc(C(F)(F)F)c2ccc(N3CCN(c4ccccc4)CC3)nc2n1 | -20.2% (inactive)
CCC(C(=O)NCc1ccc(OC)cc1)n1nc(C)n2c(cc3occc32)c1=O (configuration not stated) | -4.6% (inactive)

Compound | cell count reduction
CC1CC(C)CN(C(=O)CSc2nnc(CSc3ncccn3)n2C)C1 (configuration not stated) | -24.8% (inactive)
Cc1ccc(/C=N/NC(=O)c2sccc2OCc2ccc(F)cc2)cc1 | -8.8% (inactive)
O=C(c1ccccc1)C(Cn1cncn1)C(Sc1ccccc1)c1ccccc1 (configuration not stated) | -17.7% (inactive)
O=S(=O)(N/N=C\c1cccn1-c1ccccc1)c1ccc2ccccc2c1 | -15.3% (inactive)
CCn1c2ccccc2c2cc(NC(=S)N3CCOCC3)ccc21 | -4% (inactive)
Cc1ccc(-n2c(CNc3ccc(F)cc3)nnc2SCC(=O)N2CCOCC2)cc1 | -20.7% (inactive)
Cc1ccc(S(=O)(=O)N(CC(=O)N2CCc3ccccc3C2)c2cccc(Cl)c2)cc1 | 0% (inactive)
O=C(Cc1ccc2c(c1)CCCC2)Nc1ccccc1Cl | 7.2% (inactive)
CCC(=O)NNc1cc(=O)c2c(=O)n(C)c(=O)n(C)c2[nH]1 | 13% (inactive)
CCCCOC(=O)Cn1c(=O)n(CC(=O)OCCCC)c2cc(C)ccc21 | -29.5% (inactive)
CCOC(=O)C1=C(C)Nc2sc(C(=O)c3ccc(Br)cc3)c(N)c2C1c1ccc(C(=O)OC)cc1 (configuration not stated) | -15.9% (inactive)
Cc1c(NC(=O)/C=C/C(=O)O)cccc1[N+](=O)[O-] | -2.4% (inactive)
COc1cccc2cc(C(=O)N3CCN(C(=O)c4ccccc4)CC3)c(=O)oc12 | -19.2% (inactive)
O=C(Nc1cc(C(F)(F)F)ccc1Cl)c1cc2nc3c(c(C(F)(F)F)n2n1)CCCC3 | -32.1% (inactive)
COc1ccc2c(Cl)c(C(=O)NCc3ccco3)sc2c1 | -12% (inactive)
COC(=O)c1cccc(N(C(=O)c2ccco2)C(C(=O)NC2CCCC2)c2ccco2)c1 (configuration not stated) | 1.3% (inactive)
O=C(CNC(=O)OCc1ccccc1)Oc1cc2oc(=O)cc(-c3ccccc3)c2cc1Cl | 0% (inactive)
Cc1cc(C)n2nc(C(=O)NC(C)(C)C)nc2n1 | 14.4% (inactive)
O=S(=O)(NCCc1ccccc1)c1ccccc1 | 7.6% (inactive)

Compound | cell count reduction
Cc1cc2[nH]ncc2cc1NC(=S)NC(=O)c1ccccc1 | -6% (inactive)
Cc1nnc(NC(=O)CSc2nc(C3CCCCC3)nc3ccccc23)s1 | -7.9% (inactive)
COc1cc(/C=N/O)cc(Br)c1OS(=O)(=O)c1ccc(C)cc1 | -20% (inactive)
Cc1cccc(N2CCN(S(=O)(=O)c3ccc4[nH]c(=O)c(=O)[nH]c4c3)CC2C)c1 (configuration not stated) | -4.3% (inactive)
CC(C)c1ccc(/C=C/C(=O)NNC(=O)c2cccnc2)cc1 | -4.2% (inactive)
Cc1cc(C)c2cc(CN(Cc3nnnn3Cc3ccc(F)cc3)C3CCCC3)c(=O)[nH]c2c1 | -8.7% (inactive)
O=C(NCC1CCCO1)/C(=C\c1ccco1)NC(=O)c1ccccc1 (configuration not stated) | 4.8% (inactive)
COC(=O)c1ccc(C(=O)Nc2cc(Cl)ccc2Cl)cc1NC(=O)c1ccccc1C | -7.7% (inactive)
O=C1Nc2cc(Cl)c(Cl)cc2N(O)N1c1cc(Cl)cc(Cl)c1 | -19.6% (inactive)
Cc1ccc(C2CC2C(=O)NN)cc1 (configuration not stated) | -10.3% (inactive)
CC(C(=O)Nc1ccc(F)c(F)c1F)N1CCCCCC1 (configuration not stated) | 0% (inactive)
Cc1n[nH]c(=S)n1/N=C/c1ccc(Br)o1 | -5.8% (inactive)
CC(C)(CCl)C(=O)Nc1ccc(Sc2ccc(F)cc2)cc1 | -6.3% (inactive)
CC1CN(c2nc(-c3ccccc3)nnc2-c2ccccc2)CC(C)O1 (configuration not stated) | -11% (inactive)
CCC(=O)Nc1ccc(C(=O)Nc2cccc(OC)c2)cc1 | -29.2% (inactive)
COc1cc(/C=C(/NC(=O)c2ccccc2)C(=O)Nc2cccc(O)c2)c([N+](=O)[O-])cc1OC | -6.3% (inactive)
COc1ccc(/C=C(\NC(=O)c2ccc(OC)c(OC)c2)C(=O)NCCc2c[nH]c3ccccc23)cc1 | -3.8% (inactive)
CCOC(=O)N1CCC(N(CCOC)C(=O)Nc2ccc(C)c(C)c2)CC1 | 10.5% (inactive)
CC(=O)Nc1ccc(S(=O)(=O)NCCc2ccccc2)cc1 | 27.8% (inactive)
